Compound activity as filed in PubChem BioAssay.
Vif-APOBEC3G blk: blocks the Vif interaction with human APOBEC3G; Q9HC16; HeLa A3G-eYFP + Vif (tagged APOBEC3G with the HIV-1 protein that degrades it), YFP fluorescence, overnight; Potency, µM (highest dose often 46.1 µM), inactives show at the top dose activity, negative = active, usual class: inhibitors; 410,000 compounds, 0.076% hits; AID 602310; further: potency means the concentration at half of the fitted maximal effect; on the % scale 0 is the no-effect control and ±100 the full control effect; nearly all actives have a fitted effect of over 60% in size
Target sequence (Q9HC16 whole entry, looked up): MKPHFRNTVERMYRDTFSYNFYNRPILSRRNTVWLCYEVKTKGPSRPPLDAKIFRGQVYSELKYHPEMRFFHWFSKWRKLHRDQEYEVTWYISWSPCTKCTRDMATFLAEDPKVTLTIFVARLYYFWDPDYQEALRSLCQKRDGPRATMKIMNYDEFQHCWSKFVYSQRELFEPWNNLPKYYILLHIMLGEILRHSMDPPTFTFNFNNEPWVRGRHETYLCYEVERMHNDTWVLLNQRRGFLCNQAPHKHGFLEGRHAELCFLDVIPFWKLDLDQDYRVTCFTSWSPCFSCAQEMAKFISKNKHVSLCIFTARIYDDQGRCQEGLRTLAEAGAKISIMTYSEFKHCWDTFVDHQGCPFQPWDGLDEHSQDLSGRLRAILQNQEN
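Read-out is eYFP fluorescence (Ex 488/Em 500-530) from Vif-expressing HeLa A3G-eYFP cells; more signal means A3G escaped Vif-mediated degradation. Cells plated overnight, compound pinned in, incubated overnight at 37 deg C.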
PTHR1 agonist: activates the human parathyroid hormone receptor PTHR1. HEK293 GP2 PTHR1 cells, GloSensor cAMP luminescence, 1 h. Potency, µM (top dose mostly 115 µM), for inactives: at the top dose activation, hits mostly activators. 410,000 compounds, 0.075% hits. AID 743266; further: potency means the concentration at half of the fitted maximal effect; nearly all actives have a fitted effect of over 55% in size
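HEK-293-derived GP2 cells expressing PTHR1 and a GloSensor cAMP reporter, 3,000/well, plated overnight, given luciferin plus IBMX (each 0.5 mM as added) for 1 h at 37 °C, then compound for 1 h at 37 °C. Luminescence was read after 15 min at room temperature.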
IDH1 R132H inh: human IDH1 R132H inhibition; IDH1-R132H enzyme, NADPH consumption, diaphorase/resazurin fluorescence; Potency, µM (series often up to 76.6 µM), inactives show top-dose activity change, negative = inhibition, hits mostly inhibitors; O75874; 390,000 compounds, 0.093% hits; AID 602179; further: potency means the concentration at half of the fitted maximal effect; on the % scale 0 is the no-effect control and ±100 the full control effect; nearly all actives have a fitted effect of over 65% in size
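IDH1-R132H (0.5 ug/mL dispensed) in pH 7.5 Tris buffer was preincubated 30 min with compound, then given a substrate mix of 0.016 mM NADPH and 2 mM alpha-KG for 80 min at room temperature; remaining NADPH was read by diaphorase/resazurin fluorescence.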
LDHA block: inhibitors of human lactate dehydrogenase A; activity change, % (values are at about 110 or 230 µM); 480,000 compounds, 0.15% hits; purified LDHA, NADH/diaphorase-resazurin fluorescence; stronger effect = lower value; P00338; in the data active means activity change below about -30%; inconclusive means mostly about -25% to -30%;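 further: plate controls were DMSO wells for no effect and wells without enzyme for full effect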
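Human LDH5 (2 nM) was incubated with 0.06 mM NADH and 0.2 mM pyruvate for 5 min at room temperature in Tris pH 7.4. Remaining NADH was coupled through diaphorase/resazurin, and resorufin fluorescence was read at 0 and 20 min.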
Vif-A3F inh: blocks the Vif interaction with APOBEC3F; HeLa A3F-eYFP + Vif (tagged APOBEC3F with the HIV-1 protein that degrades it), YFP fluorescence increase; Potency, µM (highest dose often 46.1 µM), for inactives: at the top dose activity, negative = active; 390,000 compounds, 0.2% hits; AID 602313; further: potency means the concentration at half of the fitted maximal effect; % of control where 0% means no effect; nearly all actives have a fitted effect of over 65% in size
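HeLa cells stably expressing A3F-eYFP plus Vif, plated and incubated overnight at 37 deg C, then exposed to compounds overnight at 37 deg C. Blocked degradation read as raised yellow fluorescence (Ex 488/Em 500-530).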
PINK1 expr mod: PINK1 expression modulation; PINK1 immunofluorescence, high-content cytometry, 24 h; Potency, µM (top dose mostly 76.6 µM), without a hit: at the highest dose activation (PINK1 increase), actives largely listed as activators; 410,000 compounds, 0.2% hits; AID 624263; active means well fitted activation curve with a large enough effect; inconclusive means small, poorly fitted or top-dose-only effect; cell line not stated here; further: potency means the concentration at half of the fitted maximal effect; % of control where 0% means no effect; nearly all actives have a fitted effect of over 65% in size
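A stable cell line was treated with compounds at 5 concentrations for 24 hours, with CCCP as control. PINK1 levels and mitochondrial localization were measured by immunofluorescence with mitochondrial, cell and nuclear markers after fixation, read by laser-scanning cytometry.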
Numbers without * were called inactive; i = inactive; ? = inconclusive; nt = no result shown; [ ] = dose if it differs, or a comment. Sampled rows, rich in hits. Any-hit rate of the full collection: about 0.59%. Unless noted, the call rests on the fitted dose curve; in most records, active means well fitted curve in the direction sought with a large enough effect; inconclusive means small, poorly fitted or top-dose-only effect, or another doubt; inactive means no such curve, though single readings can be large; an effect the other way counts as inactive or inconclusive.

SMILES	Vif-APOBEC3G blk	PTHR1 agonist	IDH1 R132H inh	LDHA block	Vif-A3F inh	PINK1 expr mod
N#CCc1ccc(NC(=O)/C=C/c2ccc([N+](=O)[O-])o2)cc1	6.3µM*	-57%	0%	1	2.5µM*	22%
O=c1c(C=Nc2cccc(C(F)(F)F)c2)c[nH]n1-c1cccc(Cl)n1	-4%	i	3%	-11	-7%	-2%
CCn1nc(-c2ccccc2)c2nc3ccccc3nc21	13µM*	-21%	-1%	-4	25µM*	15%
COCCCNC(=O)COc1ccc2c(C)c(Cc3ccccc3)c(=O)oc2c1C	nt	nt	nt	26	nt	nt
Cc1ccc2c(c1)C(C)CC(C)(C)N2C(=O)NC1CCCCC1 (stereo not drawn)	1%	i	-1%	4	3%	3%
O=C(NCCOc1ccccc1)c1cc(C(=O)NCCOc2ccccc2)cc([N+](=O)[O-])c1	1%	-29%	5%	-45*	0%	2%
N#C/C(=C\c1ccc(N2CCOCC2)o1)c1nc2ccccc2[nH]1	2%	-17%	-2%	15	?	14µM*
CCN1CCN(CCOc2cccc(Oc3ccccc3)c2)CC1	9%	i	-11%	-33*	8%	1%
CCCN1C(=O)c2[nH]nc(-c3ccccc3O)c2C1c1ccc(OCc2ccccc2)c(OC)c1 (stereo not drawn)	-3%	i	-26%	1	-9%	5%
COc1cc(/C=C2\SC(=S)N(NC(=O)c3ccccc3OC)C2=O)ccc1O	-3%	-8%	?	2	22µM*	3%
COc1ccccc1CNC(=O)c1sc(NC(C)C)nc1C	nt	nt	nt	-3	nt	nt
Cc1ccc(NC(=O)c2sc3nc(-c4ccncc4)ccc3c2N)cc1	?	11%	-2%	-2	?	32µM*
CCCCOC(=O)COc1ccc2c(=O)c(Oc3cccc(C)c3)c(C(F)(F)F)oc2c1	nt	nt	nt	1	nt	nt
Nc1ccccc1/C=C/c1ccnc2ccccc12	13µM*	nt	nt	2	nt	1%
CCN(CC)c1ccc2cc(-c3nc(-c4ccc(Cl)cc4Cl)cs3)c(=O)oc2c1	-21%	i	10%	-4	7.1µM*	-1%
Cc1ccc(S(=O)(=O)N2CCCN(C(=O)c3cncn3-c3ccccc3)CC2)cc1	nt	nt	nt	-37*	nt	nt
O=C(N/N=C/c1ccccc1)c1ccc2c(c1)OCO2	-4%	-73%	0%	-2	0%	0%
CC(=O)c1ccc(NS(=O)(=O)c2cc3[nH]c(=O)c(=O)[nH]c3cc2C)cc1	-2%	-50%	20%	0	-1%	1%
COc1cc(C2c3c(-c4cc(C)ccc4O)n[nH]c3C(=O)N2Cc2cccnc2)cc(OC)c1OC (stereo not drawn)	-2%	-24%	9%	10	-7%	8%
CCCCCCNc1nc2ccccc2nc1NS(=O)(=O)c1ccc(F)cc1	nt	nt	nt	-2	nt	nt
COc1ccccc1Oc1nc2c(C)cccn2c(=O)c1/C=C(\C#N)c1nc2ccccc2[nH]1	-22%	i	-10%	13	3%	25µM*
COCCN1CCN(C(=O)c2cc(COc3ccc(F)cc3F)on2)CC1	0%	18%	8%	-56*	-8%	0%
O=C1NC(=S)S/C1=C/c1ccc(N2CCOCC2)o1	11µM*	i	?	9	i	21%
N#Cc1c(N)n(CCNC(=O)c2ccc(Cl)cc2)c2nc3ccccc3nc12	-29%	i	0%	10	-20%	11%
CCCCNc1c(-c2ccc(OC)c(SC3CCCCC3)c2)nc2ccc(C)cn12	-20%	-11%	2%	3	?	?
COc1ccc(/C=C/C(=O)Nc2ccc(OC)cc2[N+](=O)[O-])cc1	-28%	-14%	1%	-4	?	45µM*
COc1ccc(NC(=O)COc2ccccc2C)c2cccnc12	nt	nt	nt	1	nt	nt
